PubChem BioAssay (EPA / NIEHS)
Several values for one entry are separate records, joined by “and”; a condition that tells them apart may be missing. Equal entries are not always repeated. Where a structure was tested more than once in an assay, its records may differ in their call. Activity calls are given as the source filed them. How the source made its calls: active means hit-call score of the fitted dose curve at least 0.9, where 1 is the maximum; inactive means score below 0.9.

Tests used:
[1] = read-out: Macrophage colony-stimulating factor (MCSF), CSF1 (gene 1435); assay: BSK_hDFCGF_MCSF: BioMAP Diversity Plus: hDFCGF Assay for Macrophage colony-stimulating factor (MCSF) Biomarker Activity (AID 2283060); settings: primary human foreskin fibroblasts; actives raise or lower the signal
Procedure, shortened: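 fibroblasts (human foreskin, primary), 24 h post-dose; M-CSF by ELISA; bidirectional fit, DMSO = baseline.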

[2] = read-out: Monokine induced gamma interferon (MIG), CXCL9 (gene 4283); assay: BSK_hDFCGF_MIG: BioMAP Diversity Plus: hDFCGF Assay for Monokine induced gamma interferon (MIG) Biomarker Activity (AID 2283063); settings: primary human foreskin fibroblasts; actives raise or lower the signal
Procedure, shortened: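 Endpoint derived by bidirectional fitting relative to DMSO; MIG quantified via ELISA in primary human foreskin fibroblasts harvested 24 h after dosing.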

[3] = read-out: Matrix Metallopeptidase 1 (MMP1), MMP1 (gene 4312); assay: BSK_hDFCGF_MMP1: BioMAP Diversity Plus: hDFCGF Assay for Matrix Metallopeptidase 1 (MMP1) Biomarker Activity (AID 2283064); settings: primary human foreskin fibroblasts; actives raise or lower the signal
Procedure, shortened: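 hDFCGF primary fibroblasts (human foreskin); chemical added; 24 h; MMP1 by ELISA; bidirectional fit vs DMSO.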

[4] = read-out: Plasminogen activator inhibitor-1 (PAI1), SERPINE1 (gene 5054); assay: BSK_hDFCGF_PAI1: BioMAP Diversity Plus: hDFCGF Assay for Plasminogen activator inhibitor-1 (PAI1) Biomarker Activity (AID 2283066); settings: primary human foreskin fibroblasts; actives raise or lower the signal
Procedure, shortened: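 PAI-1 levels, determined by ELISA, served as the endpoint in human foreskin fibroblast cultures exposed to compound for 24 h, with DMSO as baseline.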

[5] = read-out: Intercellular Adhesion Molecule 1 (ICAM1), ICAM1 (gene 3383); assay: BSK_KF3CT_ICAM1: BioMAP Diversity Plus: KF3CT Assay for Intercellular Adhesion Molecule 1 (ICAM1) Biomarker Activity (AID 2283067); settings: primary human keratinocytes with fibroblasts; actives raise or lower the signal
Procedure, shortened: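 Bidirectional curve fitting against a DMSO baseline was applied to ICAM-1 ELISA signal from primary human skin co-cultures harvested 24 h after treatment, with SRB staining of parallel wells for overt cytotoxicity.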

[6] = read-out: Interferon-gamma inducible Protein 10 (IP10), CXCL10 (gene 3627); assay: BSK_KF3CT_IP10: BioMAP Diversity Plus: KF3CT Assay for Interferon-gamma inducible Protein 10 (IP10) Biomarker Activity (AID 2283068); settings: primary human keratinocytes with fibroblasts; actives raise or lower the signal
Procedure, shortened: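 In a primary skin co-culture of keratinocytes and fibroblasts, IP-10 is quantified by ELISA at 24 h after dosing. SRB staining of parallel wells monitors overt toxicity. Curves are fitted both directions against DMSO.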

[7] = BSK_KF3CT_SRB: Viability Assessment in the BioMAP Diversity Plus: KF3CT Assay (AID 2283069); settings: primary human keratinocytes with fibroblasts;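 further: total protein by sulforhodamine B staining as a cytotoxicity measure; read 24 h after compound addition; fitted for both signal gain and loss against DMSO baseline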
Procedure, shortened: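 Keratinocytes co-cultured with foreskin fibroblasts (human primary); chemical added, 24 h; fix 10% TCA, stain 0.1% SRB, A560. Bidirectional fit vs DMSO.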

[8] = read-out: Interleukin-1 alpha (IL1a), IL1A (gene 3552); assay: BSK_KF3CT_IL1a: BioMAP Diversity Plus: KF3CT Assay for Interleukin-1 alpha (IL1a) Biomarker Activity (AID 2283070); settings: primary human keratinocytes with fibroblasts; actives raise or lower the signal
Procedure, shortened: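 Chemicals were dosed onto co-cultured human keratinocytes and foreskin fibroblasts, IL-1a was quantified by ELISA at 24 h, and activity was fitted in both directions relative to DMSO controls.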

[9] = read-out: TIMP metallopeptidase inhibitor 2 (TIMP2), TIMP2 (gene 7077); assay: BSK_KF3CT_TIMP2: BioMAP Diversity Plus: KF3CT Assay for TIMP metallopeptidase inhibitor 2 (TIMP2) Biomarker Activity (AID 2283071); settings: primary human keratinocytes with fibroblasts; actives raise or lower the signal
Procedure, shortened: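 Keratinocyte–fibroblast co-culture, 24 h exposure; TIMP-2 ELISA, DMSO-normalised bidirectional fit. Parallel SRB (0.1%, TCA-fixed, 560 nm) total-protein staining gauges cytotoxicity.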

[10] = read-out: C-C motif chemokine 2 (Homo sapiens) (UniProt P13500); assay: BSK_KF3CT_MCP1: BioMAP Diversity Plus: KF3CT Assay for Monocyte Chemoattractant Protein 1 (MCP1/CCL2) Biomarker Activity (AID 2283073); settings: primary human keratinocytes with fibroblasts; actives raise or lower the signal
Procedure, shortened: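 Biomarker MCP-1 is measured by ELISA in primary human keratinocytes co-cultured with foreskin fibroblasts, 24 h after chemical treatment; DMSO serves as the negative control and activity baseline.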

[11] = read-out: Matrix Metallopeptidase 9 (MMP9), MMP9 (gene 4318); assay: BSK_KF3CT_MMP9: BioMAP Diversity Plus: KF3CT Assay for Matrix Metallopeptidase 9 (MMP9) Biomarker Activity (AID 2283074); settings: primary human keratinocytes with fibroblasts; actives raise or lower the signal;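 on AC50: MMP9 protein level quantified by ELISA in the co-culture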
Procedure, shortened: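 Human keratinocyte/foreskin fibroblast co-culture; compound added; 24 h; MMP-9 by ELISA; bidirectional fit vs DMSO baseline.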

[12] = read-out: urokinase plasminogen activator (uPA), PLAU (gene 5328); assay: BSK_KF3CT_uPA: BioMAP Diversity Plus: KF3CT Assay for urokinase plasminogen activator (uPA) Biomarker Activity (AID 2283075); settings: primary human keratinocytes with fibroblasts; actives raise or lower the signal
Procedure, shortened: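 ELISA readout of uPA, analyzed for signal gain or loss relative to DMSO, from a human primary keratinocyte–foreskin fibroblast co-culture measured 24 h after chemical treatment.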

[13] = read-out: CD40, CD40 (gene 958); assay: BSK_LPS_CD40: BioMAP Diversity Plus: LPS Assay for CD40 Biomarker Activity (AID 2283076); settings: primary human HUVEC with PBMC; actives raise or lower the signal
Procedure, shortened: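 Using a multiplexed primary human co-culture (umbilical vein endothelium plus PBMC), CD40 was read by ELISA 24 h after dosing, with cytotoxicity tracked by sulforhodamine B staining of parallel cultures and activity fitted bidirectionally versus DMSO.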

[14] = read-out: Interleukin-8 (IL8), CXCL8 (gene 3576); assay: BSK_LPS_IL8: BioMAP Diversity Plus: LPS Assay for Interleukin-8 (IL8) Biomarker Activity (AID 2283078); settings: primary human HUVEC with PBMC; actives raise or lower the signal
Procedure, shortened: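 In this LPS system, chemical-treated human umbilical vein endothelium/PBMC co-cultures were harvested at 24 h for IL-8 ELISA.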

[15] = BSK_LPS_SRB: Viability Assessment in the BioMAP Diversity Plus: LPS Assay (AID 2283079); settings: primary human HUVEC with PBMC;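 further: total protein by sulforhodamine B absorbance as a cytotoxicity measure; measured one day after compound addition; fitted in both directions against DMSO so loss or gain of signal counts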
Procedure, shortened: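 Cytotoxicity endpoint in human endothelial–PBMC co-culture: 24 h exposure, then SRB (0.1%) staining, 560 nm read.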

[16] = read-out: TIMP metallopeptidase inhibitor 1 (TIMP1), TIMP1 (gene 7076); assay: BSK_hDFCGF_TIMP1: BioMAP Diversity Plus: hDFCGF Assay for TIMP metallopeptidase inhibitor 1 (TIMP1) Biomarker Activity (AID 2283062); settings: primary human foreskin fibroblasts; actives raise or lower the signal
Procedure, shortened: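 Bidirectional curve fitting against DMSO baseline yielded this endpoint, based on ELISA detection of TIMP-1 in primary human foreskin fibroblasts exposed to compound for 24 h.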

[17] = read-out: E-selectin (Homo sapiens) (UniProt P16581); assay: BSK_LPS_Eselectin: BioMAP Diversity Plus: LPS Assay for Eselectin Biomarker Activity (AID 2283077); settings: primary human HUVEC with PBMC; actives raise or lower the signal
Procedure, shortened: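 Dose chemical onto LPS-driven HUVEC/PBMC co-culture; after 24 h, run ELISA for E-selectin; fit up- and down-going responses relative to DMSO control.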

[18] = read-out: Transforming growth factor beta 1 (TGFb1), TGFB1 (gene 7040); assay: BSK_KF3CT_TGFb1: BioMAP Diversity Plus: KF3CT Assay for Transforming growth factor beta 1 (TGFb1) Biomarker Activity (AID 2283072); settings: primary human keratinocytes with fibroblasts; actives raise or lower the signal
Procedure, shortened: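 Signal changes in either direction, relative to DMSO, define activity here. TGF-b1 is read by ELISA from a human keratinocyte-fibroblast co-culture 24 h post-dose.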

[19] = read-out: Vascular cell adhesion molecule 1 (VCAM1), VCAM1 (gene 7412); assay: BSK_hDFCGF_VCAM1: BioMAP Diversity Plus: hDFCGF Assay for Vascular cell adhesion molecule 1 (VCAM1) Biomarker Activity (AID 2283065); settings: primary human foreskin fibroblasts; actives raise or lower the signal
Procedure, shortened: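 Measured after 24 h chemical treatment of primary human skin fibroblasts, VCAM-1 was detected by ELISA and concentration-response analysed in both directions versus DMSO vehicle.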

Measured: AC50

E-selectin (Homo sapiens), sequence (P16581 whole entry, looked up): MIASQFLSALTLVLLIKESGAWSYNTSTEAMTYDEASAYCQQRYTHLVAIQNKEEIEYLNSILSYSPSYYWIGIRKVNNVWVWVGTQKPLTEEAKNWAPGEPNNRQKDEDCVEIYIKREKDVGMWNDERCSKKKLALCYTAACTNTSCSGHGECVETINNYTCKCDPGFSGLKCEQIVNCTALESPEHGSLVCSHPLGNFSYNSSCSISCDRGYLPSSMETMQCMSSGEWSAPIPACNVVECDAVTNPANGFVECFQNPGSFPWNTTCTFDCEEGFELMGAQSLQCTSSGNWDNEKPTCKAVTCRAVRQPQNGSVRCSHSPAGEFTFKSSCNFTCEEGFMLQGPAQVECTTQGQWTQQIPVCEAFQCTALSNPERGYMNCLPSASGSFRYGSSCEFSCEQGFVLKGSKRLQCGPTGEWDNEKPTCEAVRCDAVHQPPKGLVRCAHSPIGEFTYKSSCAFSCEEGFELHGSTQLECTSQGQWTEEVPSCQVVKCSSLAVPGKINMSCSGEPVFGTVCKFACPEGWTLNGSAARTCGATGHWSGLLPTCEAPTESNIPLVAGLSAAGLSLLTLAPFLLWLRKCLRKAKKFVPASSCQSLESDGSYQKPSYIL

O=C(O)C(F)(F)C(F)(F)C(F)(F)C(F)(F)C(F)(F)C(F)(F)C(F)(F)C(F)(F)Cl
inactive: [13]
active: [1] 30 µM and 46.9 µM | [2] 21.4 µM and 34.1 µM | [3] 1.31 µM and 12.3 µM | [4] 47.7 µM and 46.5 µM | [5] 32 µM and 25.1 µM | [6] 45 µM and 45.9 µM | [7] 41.7 µM and 49.7 µM | [8] 30 µM and 20.5 µM | [9] 53.9 µM and 52.6 µM | [10] 49.4 µM and 55.1 µM | [11] 37.5 µM and 40.3 µM | [12] 47.8 µM and 47.2 µM | [14] 5.95 µM and 40.1 µM | [15] 48.4 µM and 47.2 µM

N=C(N)C(F)(F)C(F)(F)C(F)(F)C(F)(F)C(F)(F)C(F)(F)C(F)(F)F
active: [1] 40.9 µM and 37.2 µM | [2] 46 µM | [4] 55.3 µM and 54.2 µM | [13] 41.5 µM | [14] 46.8 µM | [15] 55.1 µM
inactive: [16] | [2] | [3] | [5] | [6] | [7] | [8] | [9] | [10] | [11] | [12] | [13] | [17] | [14] | [15]

OCCCC(F)(F)C(F)(F)C(F)(F)C(F)(F)C(F)(F)C(F)(F)C(F)(F)F
active: [1] 15.6 µM and 16.6 µM | [2] 16.3 µM and 14.6 µM | [3] 13 µM and 15 µM | [4] 15.3 µM and 14.9 µM | [5] 28.3 µM and 47.3 µM | [6] 23.9 µM and 49.7 µM | [7] 24.2 µM and 49 µM | [8] 24 µM and 43.8 µM | [9] 14.7 µM and 37 µM | [10] 27.3 µM and 42.9 µM | [11] 20 µM and 45 µM | [12] 22.8 µM and 47.2 µM | [13] 45.6 µM and 45.1 µM | [14] 53.5 µM and 54.5 µM | [15] 54 µM and 46.2 µM

CCCCOCCOCCOC(=O)CCCCC(=O)OCCOCCOCCCC
active: [8] 2.19 µM
not listed: [19]
inactive: all other assays above

Cc1ccc(S(=O)(=O)OCC(F)(F)C(F)(F)C(F)(F)C(F)(F)C(F)(F)C(F)F)cc1
active: [11] 10.8 µM | [13] 30 µM
inactive: [1] | [2] | [3] | [19] | [4] | [5] | [6] | [7] | [8] | [9] | [10] | [11] | [12] | [13] | [17] | [14] | [15]

FC(F)(F)C(F)(F)C(F)(F)CI
inactive: [1] | [2] | [3] | [4] | [5] | [6] | [7] | [8] | [9] | [10] | [11] | [12] | [13] | [14] | [15]
active: [14] 1.84 µM
